# PubChem BioAssay (Tox21)
# Results filed as inconclusive are left out. Entries that show only a call come without a potency. Activity calls are given as the source filed them. Calls follow the shape of the full dose curve.
# Assay: qHTS assay for small molecule agonists of the antioxidant response element (ARE) signaling pathway - cell viability counter screen (AID 743203); also: nearly all actives have a fitted effect of over 55% in size
# Conditions: ARE-bla HepG2 viability, CellTiter-Glo luminescence, 16 h; series mostly up to 73.3 µM
# Source text: National Center for Advancing Translational Sciences [NCATS]
# NIH Chemical Genomics Center [NCGC]
# U.S. Environmental Protection Agency [EPA]
# National Institutes of Environmental Health Sciences [NIEHS]
# National Toxicology Program [NTP]
# U.S. Food and Drug Administration [FDA]
# Oxidative stress has been implicated in the pathogenesis of a variety of diseases ranging from cancer to neurodegeneration. The antioxidant response element (ARE) signaling pathway plays an important role in the amelioration of oxidative stress. The CellSensor ARE-bla HepG2 cell line (Invitrogen) can be used for analyzing the Nrf2/antioxidant response signaling pathway. Nrf2 (NF-E2-related factor 2) and Nrf1 are transcription factors that bind to AREs and activate these genes. The CellSensor ARE-bla Hep G2 cell line contains a beta-lactamase reporter gene under control of the Antioxidant Response Element (ARE) stably integrated into HepG2 cells. The activation of the report gene under culture conditions can be detected by fluorescence intensity. This cell line has been used to screen the Tox21 10K compound library to identify agonists that induce oxidative stress. The cytotoxicity of the Tox21 compound library against the ARE-bla cell line was tested in parallel by measuring the cell viability using CellTiter-Glo assay (Promega, Madison, WI) in the same wells.
# Tox21 Assay Protocol Summary:
# ARE-bla HepG2 cells were dispensed at 2,000 cells/5 ul/well in 1536-well white wall/solid bottom plates using a Multidrop Combi (ThermoFisher Scientific, Waltham, MA) dispenser. After the assay plates were incubated at 37C/5% CO2 for 5 hrs, 23 nL of compounds dissolved in DMSO, positive controls or DMSO only was transferred to the assay plate by a pintool work station (Kalypsys, San Diego, CA). The plates were incubated at 37C/5% CO2 for 16 hrs, followed by addition of 4 ul/well of CellTiter-Glo reagent into the assay plates using a Flying Reagent Dispenser (Aurora Discovery, San Diego, CA). After 30 min incubation at room temperature, the luminescence intensity in the assay plates was measured using a ViewLux (PerkinElmer, Shelton, CT) plate reader.
SMILES,Potency,"viability change, negative = cytotoxic"
CC(C(=O)O)c1ccc(/C=C2\CCCCC2=O)cc1 (stereo not given),inactive,–
c1ccc(CN(Cc2ccccc2)Cc2ccccc2)cc1,inactive,–
CC1=C(C)C(=O)C(CCCCC#CCCCC#CCO)=C(C)C1=O,inactive,–
CCc1ccc(C(=O)C(C)CN2CCCCC2)cc1 (stereo not given),inactive,–
CC(=O)Nc1ccccc1O,inactive,–
COC(=O)Cc1cccc2ccccc12,inactive,–
CCCCCCCCC(=O)OCC(C)OC(=O)CCCCCCCC (stereo not given),inactive,–
CC(=O)Nc1ccn(C2COC(COC(=O)c3ccccc3)O2)c(=O)n1 (stereo not given),inactive,–
C=CC(=O)NC(C)(C)C,inactive,–
CCOC(=O)CC(O)(CC(=O)OCC)C(=O)OCC,inactive,–
CCCCCO,inactive,–
CC(C)=CCCC(C)C=O (stereo not given),inactive,–
C/C(=C\C(C)CC(C)CC(C)C)C1CC(=O)OC1=O (stereo not given),inactive,–
CC1(C)CC(=O)CC(C)(C)N1,inactive,–
CC/C=C\CCO,inactive,–
Oc1ccc(Oc2ccccc2)cc1,inactive,–
CCCCCCCCS,inactive,–
CCCC(=O)OCCC(C)C,inactive,–
CC(CCl)OC(C)CCl (stereo not given),inactive,–
C=CC(=O)OCCCCCCCCCC,inactive,–

SMILES,Potency,"viability change, negative = cytotoxic"
C=CC(C)(O)CC/C=C(/C)CCC=C(C)C (stereo not given),inactive,–
CCc1ccc2c(c1)C(=O)c1ccccc1C2=O,inactive,–
O=c1c2ccccc2oc2ccccc12,inactive,–
CC(C)CCCCCOC(=O)CS,inactive,–
O=P(c1ccccc1)(c1ccccc1)c1ccccc1,inactive,–
O=C1c2ccccc2C(=O)c2c1ccc(O)c2O,inactive,–
O=C(OCCOCCOCCOC(=O)c1ccccc1)c1ccccc1,inactive,–
CC(O)C(C)O (stereo not given),inactive,–
CC1=CC(=C(c2ccc(N)cc2)c2ccc(N)cc2)C=CC1=N,–,-12.3% [at 8.36 µM] (inactive)
O=C(O)c1ccccc1-n1cc(C(=O)O)c(=O)c2cc(Nc3c(F)cc(F)cc3Cl)c(Cl)cc21,inactive,–
CC(Cc1ccccc1)(NC(=O)CN)c1ccccc1 (stereo not given),inactive,–
Cc1c(-c2cccnc2)c2ccccc2n1CCCCC(=O)O,inactive,–
CCCCCCCCCCCCCCCCC(=O)O,inactive,–
CNc1ccccc1,inactive,–
Cc1ccc(S(=O)(=O)NC(=O)NC2CCCC2)cc1,inactive,–
CC(=O)Nc1cccc(N)c1,inactive,–
CCOc1ccc2c(c1)C(C)CC(C)(C)N2 (stereo not given),inactive,–
CCCC(=O)OCc1ccccc1,inactive,–
CCOC(OCC)OCC,inactive,–
O=C(O)c1cc(C(=O)O)cc([N+](=O)[O-])c1,inactive,–
